The supplement of paper PMC11732987, “Enantioselective OTUD7B fragment discovery through chemoproteomics screening and high-throughput optimisation” (Communications Chemistry, 2025)

Assays:
Assay in all cases: log2 ratio of Biotin-Ahx-Ub-VS probe labelling (fragment/DMSO); higher = less target engagement (more negative = stronger competition), active = hit call of the paper (q ≤ 0.05, log2 ratio ≤ -1)
Settings in all cases: compound concentration: 200 uM; treatment time: 3 h
USP42 = biological target: T1, USP42 (UniProt Q9H9J4)
T1 sequence (whole entry): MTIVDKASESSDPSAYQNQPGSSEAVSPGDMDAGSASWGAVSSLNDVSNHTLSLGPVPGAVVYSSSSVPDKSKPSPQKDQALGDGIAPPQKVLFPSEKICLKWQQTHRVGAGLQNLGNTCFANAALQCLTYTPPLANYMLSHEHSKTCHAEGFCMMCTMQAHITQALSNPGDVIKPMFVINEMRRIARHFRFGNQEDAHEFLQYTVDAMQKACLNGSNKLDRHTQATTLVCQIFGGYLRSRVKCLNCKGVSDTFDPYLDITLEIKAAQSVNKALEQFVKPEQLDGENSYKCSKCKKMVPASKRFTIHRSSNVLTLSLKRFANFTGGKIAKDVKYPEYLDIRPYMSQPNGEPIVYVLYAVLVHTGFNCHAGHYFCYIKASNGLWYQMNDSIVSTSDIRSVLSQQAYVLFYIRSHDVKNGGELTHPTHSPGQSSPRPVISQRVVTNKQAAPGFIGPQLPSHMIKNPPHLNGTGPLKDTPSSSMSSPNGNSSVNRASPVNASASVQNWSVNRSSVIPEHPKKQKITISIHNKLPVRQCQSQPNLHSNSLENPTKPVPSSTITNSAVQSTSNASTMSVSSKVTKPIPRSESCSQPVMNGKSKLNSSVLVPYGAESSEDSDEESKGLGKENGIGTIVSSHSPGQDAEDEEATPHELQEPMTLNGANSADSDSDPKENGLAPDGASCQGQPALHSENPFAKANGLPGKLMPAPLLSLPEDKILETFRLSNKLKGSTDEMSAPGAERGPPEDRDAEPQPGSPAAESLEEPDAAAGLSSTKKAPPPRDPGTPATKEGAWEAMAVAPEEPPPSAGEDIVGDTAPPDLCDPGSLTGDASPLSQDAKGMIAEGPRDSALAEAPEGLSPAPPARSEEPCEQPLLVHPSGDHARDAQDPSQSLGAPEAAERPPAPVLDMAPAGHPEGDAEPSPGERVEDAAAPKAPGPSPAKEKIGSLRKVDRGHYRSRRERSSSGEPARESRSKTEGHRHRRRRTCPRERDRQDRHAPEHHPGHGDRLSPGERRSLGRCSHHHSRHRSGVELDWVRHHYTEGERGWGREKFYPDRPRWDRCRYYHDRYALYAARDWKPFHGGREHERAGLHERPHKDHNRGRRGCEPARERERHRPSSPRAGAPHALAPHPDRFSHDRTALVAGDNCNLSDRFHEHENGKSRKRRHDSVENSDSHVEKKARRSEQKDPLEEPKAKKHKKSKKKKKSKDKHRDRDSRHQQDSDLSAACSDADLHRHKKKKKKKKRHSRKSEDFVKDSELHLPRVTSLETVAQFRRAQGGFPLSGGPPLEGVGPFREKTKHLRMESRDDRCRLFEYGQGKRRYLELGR
Method in brief: (§1)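 Each value is an average log2 ratio of fragment to vehicle, tested by unpaired t-test. The underlying Spectronaut label-free quantities were global-median-normalised, and only proteins with ≥2 unique peptides were included. Triplicate HEK293T lysate samples (495 µg) were exposed to fragment at 200 µM or vehicle for 3 h, then to Biotin-Ahx-Ub-VS at 0.5 µM final for 1 h, before NeutrAvidin enrichment of labelled DUBs, LysC and trypsin digestion, and diaPASEF LC-MS/MS.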

USP46 = USP46 (UniProt P62068)
USP46, sequence (P62068 whole entry): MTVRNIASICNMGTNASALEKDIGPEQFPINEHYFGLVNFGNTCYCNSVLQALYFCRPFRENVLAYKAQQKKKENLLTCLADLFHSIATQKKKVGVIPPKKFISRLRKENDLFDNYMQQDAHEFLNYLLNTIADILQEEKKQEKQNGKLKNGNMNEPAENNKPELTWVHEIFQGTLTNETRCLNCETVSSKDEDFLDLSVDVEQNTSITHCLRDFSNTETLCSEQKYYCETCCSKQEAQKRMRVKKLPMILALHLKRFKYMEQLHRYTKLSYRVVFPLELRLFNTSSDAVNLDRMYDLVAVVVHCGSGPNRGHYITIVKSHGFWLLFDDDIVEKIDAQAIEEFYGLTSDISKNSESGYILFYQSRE
Method in brief: as §1

USP47 = biological target: T2, USP47 (UniProt Q96K76)
T2 sequence (whole entry): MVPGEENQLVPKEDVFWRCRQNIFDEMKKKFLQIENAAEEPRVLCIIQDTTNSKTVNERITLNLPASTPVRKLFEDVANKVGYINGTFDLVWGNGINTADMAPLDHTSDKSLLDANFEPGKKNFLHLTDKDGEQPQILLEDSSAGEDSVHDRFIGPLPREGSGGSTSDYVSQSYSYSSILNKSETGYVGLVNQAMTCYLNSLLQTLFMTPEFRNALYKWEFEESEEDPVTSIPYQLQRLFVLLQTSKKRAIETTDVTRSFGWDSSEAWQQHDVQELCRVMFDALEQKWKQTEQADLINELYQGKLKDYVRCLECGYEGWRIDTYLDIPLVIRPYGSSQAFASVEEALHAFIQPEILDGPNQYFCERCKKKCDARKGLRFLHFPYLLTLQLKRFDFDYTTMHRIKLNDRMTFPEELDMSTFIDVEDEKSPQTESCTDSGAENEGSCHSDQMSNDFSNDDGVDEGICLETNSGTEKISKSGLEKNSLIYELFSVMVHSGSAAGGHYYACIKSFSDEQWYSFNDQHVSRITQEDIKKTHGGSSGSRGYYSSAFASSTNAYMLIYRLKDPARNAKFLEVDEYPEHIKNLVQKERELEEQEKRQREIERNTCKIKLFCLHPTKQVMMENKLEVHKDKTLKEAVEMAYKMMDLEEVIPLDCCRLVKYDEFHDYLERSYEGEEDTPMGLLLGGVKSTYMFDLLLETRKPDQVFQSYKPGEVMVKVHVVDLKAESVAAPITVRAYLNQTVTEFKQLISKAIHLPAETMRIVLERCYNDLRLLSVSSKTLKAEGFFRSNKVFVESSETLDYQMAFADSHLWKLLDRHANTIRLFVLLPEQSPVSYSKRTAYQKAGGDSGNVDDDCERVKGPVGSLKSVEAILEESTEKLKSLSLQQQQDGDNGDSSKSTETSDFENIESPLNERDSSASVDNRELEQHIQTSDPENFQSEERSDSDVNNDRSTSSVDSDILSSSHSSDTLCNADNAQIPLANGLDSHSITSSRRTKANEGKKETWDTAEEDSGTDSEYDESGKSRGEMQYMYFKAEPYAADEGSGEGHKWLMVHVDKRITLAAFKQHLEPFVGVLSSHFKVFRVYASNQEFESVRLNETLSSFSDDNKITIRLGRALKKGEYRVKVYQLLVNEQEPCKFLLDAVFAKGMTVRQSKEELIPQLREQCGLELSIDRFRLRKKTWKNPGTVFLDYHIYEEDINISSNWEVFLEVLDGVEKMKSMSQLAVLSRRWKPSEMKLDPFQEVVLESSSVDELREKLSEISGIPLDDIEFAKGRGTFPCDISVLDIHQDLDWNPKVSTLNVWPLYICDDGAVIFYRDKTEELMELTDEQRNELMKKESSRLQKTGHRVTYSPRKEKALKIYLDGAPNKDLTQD
Method in brief: as §1

USP48 = biological target: T3, USP48 (UniProt Q86UV5)
T3 sequence (whole entry): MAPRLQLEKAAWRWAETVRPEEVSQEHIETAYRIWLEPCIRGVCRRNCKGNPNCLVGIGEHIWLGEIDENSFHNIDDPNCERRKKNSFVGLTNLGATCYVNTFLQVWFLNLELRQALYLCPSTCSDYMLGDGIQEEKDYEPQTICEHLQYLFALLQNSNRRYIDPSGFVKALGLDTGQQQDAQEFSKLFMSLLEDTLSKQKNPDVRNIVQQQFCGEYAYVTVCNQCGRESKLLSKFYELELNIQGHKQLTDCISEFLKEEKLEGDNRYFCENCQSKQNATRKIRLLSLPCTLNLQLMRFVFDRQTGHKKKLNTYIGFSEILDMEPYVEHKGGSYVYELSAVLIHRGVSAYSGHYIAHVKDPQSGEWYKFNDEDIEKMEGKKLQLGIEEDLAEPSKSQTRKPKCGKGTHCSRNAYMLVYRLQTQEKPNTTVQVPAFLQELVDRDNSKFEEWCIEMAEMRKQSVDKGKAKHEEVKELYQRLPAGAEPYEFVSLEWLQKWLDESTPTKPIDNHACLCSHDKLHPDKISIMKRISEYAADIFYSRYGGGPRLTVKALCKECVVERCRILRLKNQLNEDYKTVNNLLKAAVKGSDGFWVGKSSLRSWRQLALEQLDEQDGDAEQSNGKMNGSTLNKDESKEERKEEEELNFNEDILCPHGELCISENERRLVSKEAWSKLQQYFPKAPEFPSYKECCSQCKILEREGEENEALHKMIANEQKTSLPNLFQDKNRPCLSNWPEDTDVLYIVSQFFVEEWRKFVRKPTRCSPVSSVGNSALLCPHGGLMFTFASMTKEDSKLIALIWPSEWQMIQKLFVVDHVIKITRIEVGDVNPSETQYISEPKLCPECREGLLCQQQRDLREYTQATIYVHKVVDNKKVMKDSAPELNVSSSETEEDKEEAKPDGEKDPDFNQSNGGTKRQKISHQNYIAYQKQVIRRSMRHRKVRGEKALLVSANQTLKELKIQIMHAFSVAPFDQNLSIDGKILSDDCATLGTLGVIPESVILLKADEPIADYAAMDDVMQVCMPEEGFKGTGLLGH
Method in brief: as §1

USP5 = biological target: T4, USP5 (UniProt P45974)
T4 sequence (whole entry): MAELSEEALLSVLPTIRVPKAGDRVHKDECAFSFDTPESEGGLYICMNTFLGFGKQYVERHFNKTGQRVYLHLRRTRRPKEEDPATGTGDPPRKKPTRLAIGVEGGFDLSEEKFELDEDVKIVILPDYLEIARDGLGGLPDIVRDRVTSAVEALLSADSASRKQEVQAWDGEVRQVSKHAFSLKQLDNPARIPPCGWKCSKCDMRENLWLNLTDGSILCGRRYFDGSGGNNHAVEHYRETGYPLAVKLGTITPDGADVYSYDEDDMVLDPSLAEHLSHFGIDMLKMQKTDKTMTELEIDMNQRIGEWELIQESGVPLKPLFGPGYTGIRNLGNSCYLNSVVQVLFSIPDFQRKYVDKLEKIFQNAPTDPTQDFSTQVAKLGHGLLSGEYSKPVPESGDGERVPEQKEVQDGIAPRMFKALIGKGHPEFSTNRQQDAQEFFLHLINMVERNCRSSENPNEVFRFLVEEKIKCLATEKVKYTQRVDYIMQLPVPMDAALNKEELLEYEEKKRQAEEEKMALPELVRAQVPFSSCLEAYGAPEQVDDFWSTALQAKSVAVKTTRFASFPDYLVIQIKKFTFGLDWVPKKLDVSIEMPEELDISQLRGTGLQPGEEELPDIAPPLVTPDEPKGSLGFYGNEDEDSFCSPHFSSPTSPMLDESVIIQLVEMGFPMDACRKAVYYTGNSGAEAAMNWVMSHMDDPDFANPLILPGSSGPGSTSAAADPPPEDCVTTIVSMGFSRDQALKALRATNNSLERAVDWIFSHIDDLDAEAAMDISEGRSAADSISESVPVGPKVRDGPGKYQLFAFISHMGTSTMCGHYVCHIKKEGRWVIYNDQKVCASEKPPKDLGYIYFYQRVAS
Method in brief: as §1

USP54 = USP54 (UniProt Q70EL1)
Method in brief: as §1

USP7 = USP7 (UniProt Q93009)
USP7, sequence (Q93009 whole entry, looked up): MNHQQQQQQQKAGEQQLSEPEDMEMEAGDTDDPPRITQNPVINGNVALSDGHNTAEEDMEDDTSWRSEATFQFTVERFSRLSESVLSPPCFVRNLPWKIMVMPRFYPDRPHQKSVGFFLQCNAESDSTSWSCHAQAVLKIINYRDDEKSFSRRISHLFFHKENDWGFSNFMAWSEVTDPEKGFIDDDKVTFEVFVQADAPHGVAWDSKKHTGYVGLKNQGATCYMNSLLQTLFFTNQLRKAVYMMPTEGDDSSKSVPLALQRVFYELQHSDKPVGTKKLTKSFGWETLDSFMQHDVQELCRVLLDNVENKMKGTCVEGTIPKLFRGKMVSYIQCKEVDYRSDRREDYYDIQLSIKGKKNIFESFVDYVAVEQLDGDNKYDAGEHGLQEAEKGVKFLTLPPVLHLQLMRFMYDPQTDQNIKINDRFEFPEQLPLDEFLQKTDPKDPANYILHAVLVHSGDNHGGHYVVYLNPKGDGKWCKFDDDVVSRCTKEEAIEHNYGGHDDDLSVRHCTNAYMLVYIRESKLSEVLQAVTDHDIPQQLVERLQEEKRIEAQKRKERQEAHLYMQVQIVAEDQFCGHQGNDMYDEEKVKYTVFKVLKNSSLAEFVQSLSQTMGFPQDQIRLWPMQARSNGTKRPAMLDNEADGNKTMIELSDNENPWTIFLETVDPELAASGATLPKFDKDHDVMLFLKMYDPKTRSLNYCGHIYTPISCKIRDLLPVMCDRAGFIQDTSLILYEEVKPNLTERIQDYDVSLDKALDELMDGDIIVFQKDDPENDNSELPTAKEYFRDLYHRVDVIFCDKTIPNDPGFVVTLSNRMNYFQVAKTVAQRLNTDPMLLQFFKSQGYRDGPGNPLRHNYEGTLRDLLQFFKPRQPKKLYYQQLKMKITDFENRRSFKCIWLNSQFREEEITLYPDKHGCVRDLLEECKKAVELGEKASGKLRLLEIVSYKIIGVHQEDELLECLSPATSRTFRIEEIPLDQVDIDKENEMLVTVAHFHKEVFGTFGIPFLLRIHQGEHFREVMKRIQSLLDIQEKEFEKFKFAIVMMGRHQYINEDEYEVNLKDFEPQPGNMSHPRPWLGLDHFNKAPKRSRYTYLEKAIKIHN
Method in brief: as §1

USP8 = biological target: T5, USP8 (UniProt P40818)
T5 sequence (whole entry): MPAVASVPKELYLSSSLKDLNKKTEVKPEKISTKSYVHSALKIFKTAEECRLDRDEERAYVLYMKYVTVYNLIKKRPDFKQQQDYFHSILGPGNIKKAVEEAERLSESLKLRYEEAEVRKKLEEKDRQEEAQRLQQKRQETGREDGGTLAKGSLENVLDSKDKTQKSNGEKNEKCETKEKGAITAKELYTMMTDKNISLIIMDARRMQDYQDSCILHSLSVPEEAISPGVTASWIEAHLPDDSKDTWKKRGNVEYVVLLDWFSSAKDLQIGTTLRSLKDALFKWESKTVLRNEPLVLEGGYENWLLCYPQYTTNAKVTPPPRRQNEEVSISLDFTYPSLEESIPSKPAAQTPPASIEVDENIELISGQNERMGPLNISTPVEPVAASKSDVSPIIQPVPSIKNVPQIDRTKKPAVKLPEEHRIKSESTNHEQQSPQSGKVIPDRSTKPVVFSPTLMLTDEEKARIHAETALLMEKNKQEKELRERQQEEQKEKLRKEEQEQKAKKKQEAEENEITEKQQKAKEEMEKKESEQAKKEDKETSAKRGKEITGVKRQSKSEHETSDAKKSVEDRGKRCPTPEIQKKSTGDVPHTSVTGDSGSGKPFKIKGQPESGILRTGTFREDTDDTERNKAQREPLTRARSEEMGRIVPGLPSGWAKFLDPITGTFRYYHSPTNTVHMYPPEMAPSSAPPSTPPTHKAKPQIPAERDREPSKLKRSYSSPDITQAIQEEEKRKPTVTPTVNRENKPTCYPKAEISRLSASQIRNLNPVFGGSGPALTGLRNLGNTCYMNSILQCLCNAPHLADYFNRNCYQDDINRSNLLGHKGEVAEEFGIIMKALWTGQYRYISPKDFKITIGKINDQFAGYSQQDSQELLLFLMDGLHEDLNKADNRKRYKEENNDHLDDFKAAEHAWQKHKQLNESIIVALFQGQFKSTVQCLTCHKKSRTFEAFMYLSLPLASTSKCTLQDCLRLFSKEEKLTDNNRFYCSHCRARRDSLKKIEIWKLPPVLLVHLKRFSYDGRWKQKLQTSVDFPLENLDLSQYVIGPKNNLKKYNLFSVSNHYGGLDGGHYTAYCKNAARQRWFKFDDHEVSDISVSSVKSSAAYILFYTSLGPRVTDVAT
Method in brief: as §1

USP9X = USP9X (UniProt Q93008)
USP9X, sequence (Q93008 whole entry): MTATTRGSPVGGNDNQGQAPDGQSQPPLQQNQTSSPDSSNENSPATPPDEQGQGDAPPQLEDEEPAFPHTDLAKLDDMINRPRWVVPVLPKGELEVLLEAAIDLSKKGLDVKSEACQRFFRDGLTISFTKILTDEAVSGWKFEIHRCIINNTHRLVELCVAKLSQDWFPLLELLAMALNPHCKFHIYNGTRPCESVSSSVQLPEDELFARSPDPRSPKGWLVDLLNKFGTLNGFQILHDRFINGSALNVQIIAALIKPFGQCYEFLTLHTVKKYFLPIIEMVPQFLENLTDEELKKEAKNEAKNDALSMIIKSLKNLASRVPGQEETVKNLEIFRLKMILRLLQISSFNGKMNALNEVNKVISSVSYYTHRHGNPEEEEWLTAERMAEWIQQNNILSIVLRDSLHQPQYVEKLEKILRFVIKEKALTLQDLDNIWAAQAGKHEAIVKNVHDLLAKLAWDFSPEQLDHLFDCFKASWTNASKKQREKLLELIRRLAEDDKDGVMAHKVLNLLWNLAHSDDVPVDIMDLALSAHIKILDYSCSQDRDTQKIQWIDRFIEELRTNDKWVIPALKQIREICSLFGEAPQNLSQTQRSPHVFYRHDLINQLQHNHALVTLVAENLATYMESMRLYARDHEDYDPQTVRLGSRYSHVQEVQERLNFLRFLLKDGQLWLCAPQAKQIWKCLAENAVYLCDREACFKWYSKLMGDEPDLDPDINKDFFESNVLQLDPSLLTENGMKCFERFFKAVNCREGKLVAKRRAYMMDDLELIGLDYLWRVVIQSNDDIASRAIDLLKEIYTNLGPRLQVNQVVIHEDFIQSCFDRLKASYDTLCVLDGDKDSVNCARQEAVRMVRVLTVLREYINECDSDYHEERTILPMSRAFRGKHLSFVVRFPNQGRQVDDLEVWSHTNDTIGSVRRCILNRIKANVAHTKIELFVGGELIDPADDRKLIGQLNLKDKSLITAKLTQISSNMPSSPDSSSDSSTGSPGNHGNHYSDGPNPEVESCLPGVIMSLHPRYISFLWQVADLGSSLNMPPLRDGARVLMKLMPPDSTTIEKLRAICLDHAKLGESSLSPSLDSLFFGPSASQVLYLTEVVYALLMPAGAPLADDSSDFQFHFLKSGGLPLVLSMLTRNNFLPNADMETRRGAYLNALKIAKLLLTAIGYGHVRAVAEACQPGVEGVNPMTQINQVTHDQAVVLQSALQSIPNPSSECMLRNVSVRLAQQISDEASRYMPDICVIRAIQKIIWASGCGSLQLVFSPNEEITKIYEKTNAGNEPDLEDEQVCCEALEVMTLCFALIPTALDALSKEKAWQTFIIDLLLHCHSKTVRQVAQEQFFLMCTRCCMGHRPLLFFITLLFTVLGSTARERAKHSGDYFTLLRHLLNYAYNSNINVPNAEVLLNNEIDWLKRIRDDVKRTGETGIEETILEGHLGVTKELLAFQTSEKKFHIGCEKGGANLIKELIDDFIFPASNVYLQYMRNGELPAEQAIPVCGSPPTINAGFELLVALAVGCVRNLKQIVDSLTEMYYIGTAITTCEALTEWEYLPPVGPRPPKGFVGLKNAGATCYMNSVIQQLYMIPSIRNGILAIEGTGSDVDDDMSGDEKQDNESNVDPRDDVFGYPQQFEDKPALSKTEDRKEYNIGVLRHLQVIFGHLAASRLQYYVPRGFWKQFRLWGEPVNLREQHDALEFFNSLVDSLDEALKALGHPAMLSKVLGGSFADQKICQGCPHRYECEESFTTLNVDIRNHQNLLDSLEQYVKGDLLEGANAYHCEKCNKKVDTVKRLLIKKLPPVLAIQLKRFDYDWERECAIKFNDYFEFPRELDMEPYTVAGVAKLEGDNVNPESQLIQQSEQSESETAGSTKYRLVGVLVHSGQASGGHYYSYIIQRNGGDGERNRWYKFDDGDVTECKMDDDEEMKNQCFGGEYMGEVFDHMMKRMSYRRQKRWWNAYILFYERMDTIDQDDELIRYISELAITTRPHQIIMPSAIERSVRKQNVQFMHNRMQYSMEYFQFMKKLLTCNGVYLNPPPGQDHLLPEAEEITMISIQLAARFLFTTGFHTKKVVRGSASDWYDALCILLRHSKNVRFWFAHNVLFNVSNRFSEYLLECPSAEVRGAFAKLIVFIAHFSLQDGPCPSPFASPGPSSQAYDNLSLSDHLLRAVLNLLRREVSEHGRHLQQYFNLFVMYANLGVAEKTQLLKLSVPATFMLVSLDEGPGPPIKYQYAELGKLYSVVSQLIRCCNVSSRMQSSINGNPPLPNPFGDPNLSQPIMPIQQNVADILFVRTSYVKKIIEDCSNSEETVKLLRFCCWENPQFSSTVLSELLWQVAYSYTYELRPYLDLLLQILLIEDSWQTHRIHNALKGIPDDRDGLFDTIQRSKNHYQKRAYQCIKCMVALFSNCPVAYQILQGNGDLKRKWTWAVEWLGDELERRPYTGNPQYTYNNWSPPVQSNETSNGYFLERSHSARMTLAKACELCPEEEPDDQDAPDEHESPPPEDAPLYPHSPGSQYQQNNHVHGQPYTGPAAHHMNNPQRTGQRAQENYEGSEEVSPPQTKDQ
Method in brief: as §1

UniProt O00487 = biological target: UniProt O00487
UniProt O00487, sequence (O00487 whole entry): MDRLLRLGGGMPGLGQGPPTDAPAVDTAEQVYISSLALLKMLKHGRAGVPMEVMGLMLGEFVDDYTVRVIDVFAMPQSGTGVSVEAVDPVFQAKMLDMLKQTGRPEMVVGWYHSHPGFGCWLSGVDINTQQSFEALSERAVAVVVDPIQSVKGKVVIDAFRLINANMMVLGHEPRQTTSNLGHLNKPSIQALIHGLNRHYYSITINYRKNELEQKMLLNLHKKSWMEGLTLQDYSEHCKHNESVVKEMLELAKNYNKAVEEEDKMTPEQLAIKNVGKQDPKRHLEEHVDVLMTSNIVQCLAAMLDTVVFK
Method in brief: as §1

Measured: log2 ratio of Biotin-Ahx-Ub-VS probe labelling

Cc1ncsc1CCNC(=O)CCl
inactive: USP42 0.0552 | USP46 0.359 | USP47 0.687 | USP48 0.00776 | USP5 0.325 | USP54 0.227 | USP7 0.0797 | USP8 0.298 | USP9X -0.0257 | UniProt O00487 0.339
